{
  "source": "ChEMBL document CHEMBL4513216",
  "about": "“Probing the Open Global Health Chemical Diversity Library for Multistage-Active Starting Points for Next-Generation Antimalarials” (ACS Infect Dis, 2020)",
  "note": "In all, about 69,000 compounds went through this assay and about 8,600 (12%) showed an effect of 50% or more. The sample as a whole holds a higher share of strong results than the screen did.",
  "data": [
    {"system": "Plasmodium berghei", "assay": "Screen against P. berghei liver stage (PbLuc), transformed with Luciferase, at 10uM", "format": "functional, HepG2", "details": "tested at 10 uM", "units": {"INHIBITION": "%"}, "values": [
      {"smiles": "CCNc1ncc(CN2CCOC(Cc3cccc(OC)c3)C2)cn1", "note": "(stereo not drawn)", "INHIBITION": 15.2},
      {"smiles": "CCn1nc(C)c(CCNC(=O)C2CCCN(C(=O)COC)C2)c1C", "note": "(stereo not drawn)", "INHIBITION": -13.6},
      {"smiles": "CCOCCCn1c(NC(=O)c2cc(C)no2)nc2ccccc21", "INHIBITION": 5.7},
      {"smiles": "O=C(C1CC1)N1CC[C@H]2C(=O)N(c3ccsc3)CCO[C@H]2C1", "INHIBITION": 33},
      {"smiles": "Cc1nnc2n1CCN(Cc1csc(-c3ccsc3)n1)C2", "INHIBITION": 14.4},
      {"smiles": "CS(=O)(=O)N1C[C@@H]2COC[C@H](C(=O)Nc3cnccn3)[C@@H]2C1", "INHIBITION": 45.2},
      {"smiles": "CN(C)CCn1c([C@H]2CCCO2)cc2cccnc21", "INHIBITION": 56.8},
      {"smiles": "CSCC(C)(O)CNC(=O)c1cc(Br)ccc1Cl", "note": "(stereo not drawn)", "INHIBITION": 55.4},
      {"smiles": "CCn1ncc(CN2CCc3nc(-c4cccnc4)nc(O)c3C2)c1C", "INHIBITION": 29.2},
      {"smiles": "Cc1nc(C(C)NC(=O)c2cn(C/C=C/c3ccccc3)nn2)n[nH]1", "note": "(stereo not drawn)", "INHIBITION": 29.1},
      {"smiles": "CCn1cc(CN2CCCN(C(=O)c3cccn3C)CC2)cn1", "INHIBITION": 13.6},
      {"smiles": "Cc1cccc(CS(=O)(=O)c2nnc(N3CCOCC3)s2)c1", "INHIBITION": 0},
      {"smiles": "COc1ccc(CC(=O)NCCNS(=O)(=O)c2ccc(C)cc2)cc1", "INHIBITION": -57.5},
      {"smiles": "CN(C)Cc1ccccc1CN(C)C(=O)c1ccoc1", "INHIBITION": 11.1},
      {"smiles": "Cc1ccc(=O)n(CC2(O)CCN(Cc3cnc(N(C)C)nc3)CC2)n1", "INHIBITION": 14.7},
      {"smiles": "COc1ccccc1CC(=O)NS(=O)(=O)c1ccc(NC(C)=O)cc1", "INHIBITION": -14},
      {"smiles": "Cc1nnsc1C(=O)NCc1cccnc1N1CCCC(O)C1", "note": "(stereo not drawn)", "INHIBITION": 66.3},
      {"smiles": "O=C(O)CCn1ccc(=O)c2cc(F)ccc21", "INHIBITION": 38.1},
      {"smiles": "COc1cc(-n2cccc2)c(Cl)cc1C(=O)NS(C)(=O)=O", "INHIBITION": 23.7},
      {"smiles": "O=C1NC(c2ccccc2)=N[C@@]12CC[C@@H]1CN(CC3CC3)C[C@@H]12", "INHIBITION": 44.2},
      {"smiles": "COCCN1C[C@H]2CCC[C@@H](CNc3ncccn3)[C@H]2C1", "INHIBITION": 77.4},
      {"smiles": "c1cc(CN2CCc3nc(N4CCOCC4)nc(NC4CC4)c3C2)co1", "INHIBITION": -15.3},
      {"smiles": "CCn1nc(C)c(CN2CCC(c3ccc(C(=O)O)cc3)C2)c1C", "note": "(stereo not drawn)", "INHIBITION": 27.9},
      {"smiles": "CNCC(=O)N1CCCC1c1nc(C(C)C)no1", "note": "(stereo not drawn)", "INHIBITION": 6.33},
      {"smiles": "COCCN1CCCC2(CCN(c3ccsc3)C2=O)C1", "note": "(stereo not drawn)", "INHIBITION": 39.2},
      {"smiles": "Cc1noc(C(C)C)c1C(=O)NCC1CCCN1Cc1ccccc1", "note": "(stereo not drawn)", "INHIBITION": 24.1},
      {"smiles": "CC(C)c1n[nH]c(C(=O)Nc2ccnn2C(C)C)c1Br", "INHIBITION": 88.5},
      {"smiles": "CN(C)CCN1C[C@@H]2CN(C(=O)C3CC=CC3)C[C@@H]2C1=O", "INHIBITION": 8.31},
      {"smiles": "Cc1ncc2c(n1)CN(Cc1nc(-c3ccsc3)no1)CC2", "INHIBITION": 21},
      {"smiles": "CN(C)c1ccc(CNC(=O)Nc2ccc(S(=O)(=O)C(F)F)cc2)cc1", "INHIBITION": -3.99},
      {"smiles": "O=C(c1cscn1)N1CCC(Cc2cnc3[nH]ccc3c2)C1", "note": "(stereo not drawn)", "INHIBITION": -14.1},
      {"smiles": "Cn1cnc(S(=O)(=O)NCC(O)c2ccc3c(c2)CCO3)c1", "note": "(stereo not drawn)", "INHIBITION": 25.3},
      {"smiles": "Cc1ccc(N2C[C@@H]3CN(C(=O)NC4CCCC4)C[C@]3(C(=O)O)C2)nn1", "INHIBITION": 56.6},
      {"smiles": "CC(CNC(=O)CCc1ccccn1)c1ccsc1", "note": "(stereo not drawn)", "INHIBITION": 22.2},
      {"smiles": "Cc1ccc(SCC2CNc3nc4ccccc4c(=O)n32)c(C)c1", "note": "(stereo not drawn)", "INHIBITION": 49.9},
      {"smiles": "FC(F)(F)c1cc(N2CCc3ncnc(NC4CC4)c3CC2)ncn1", "INHIBITION": -31.6},
      {"smiles": "COc1cccc(CN(C)C(=O)CN2CCN(CCO)CC2)c1", "INHIBITION": 13.7},
      {"smiles": "O=C(c1cccnc1)N1C[C@H]2CC[C@@H](C1)N(Cc1ccc(F)cc1Cl)C2", "INHIBITION": -30},
      {"smiles": "CNc1cccc(C2CCCN(C(=O)Cc3ccccc3)C2)n1", "note": "(stereo not drawn)", "INHIBITION": 81.2},
      {"smiles": "c1csc(CN2CC3(CCN(Cc4ccsc4)C3)C2)n1", "INHIBITION": 0.542},
      {"smiles": "CC(C)CCc1nc(CNCC2CN(C)CCO2)cs1", "note": "(stereo not drawn)", "INHIBITION": -21.9},
      {"smiles": "CCN1Cc2ccccc2CC2(CCN(CC3CCC3)CC2)C1=O", "INHIBITION": 36.5},
      {"smiles": "CCN(CC)C1COc2ccc(Br)cc2C1=O", "note": "(stereo not drawn)", "INHIBITION": 39.7},
      {"smiles": "CC(=O)NC1CCN(c2cc(-c3ccccc3)nc3c(C)c(C)nn23)C1", "note": "(stereo not drawn)", "INHIBITION": -3.58},
      {"smiles": "O=C(NCc1nnc2n1CCC2)c1cn(-c2cccc(Br)c2)nn1", "INHIBITION": 35.7},
      {"smiles": "Clc1snnc1CN1CCCC(Cn2cncn2)C1", "note": "(stereo not drawn)", "INHIBITION": 62.1},
      {"smiles": "Fc1ccc(CN2CCCC2c2cncc(-n3ccnc3)n2)cc1", "note": "(stereo not drawn)", "INHIBITION": 22.7},
      {"smiles": "c1ccc(-c2cnn3cc(CN4CCC5(CCO5)CC4)cnc23)cc1", "INHIBITION": 87.4},
      {"smiles": "Cn1cc(NC(=O)CNC(=O)N2CCN(c3ccccc3)CC2)cn1", "INHIBITION": 21.5},
      {"smiles": "c1ccc(COCCN2CCc3[nH]cnc3C2c2ccco2)cc1", "note": "(stereo not drawn)", "INHIBITION": 63.3},
      {"smiles": "Cc1cc(C(=O)N2CCCC(c3cc(C(F)(F)F)[nH]n3)C2)[nH]n1", "note": "(stereo not drawn)", "INHIBITION": 29.7},
      {"smiles": "Cc1ccc2nc(-c3cnc(N)nc3)c(C)c(C(=O)N(C)C)c2c1", "INHIBITION": 50.5},
      {"smiles": "O[C@@H]1CCN(CC2CCOC2)[C@H]1Cc1ccccc1", "note": "(stereo partly drawn)", "INHIBITION": 46.7}
    ]}
  ]
}
